Compound activity (PubChem BioAssay)
ADAM17 inh = ADAM17 inhibition, QFRET primary screen. recombinant ADAM17, EDANS/DABCYL FRET peptide cleavage. AID 720648. inhibition, % at 6.95 µM. actives 0.83% (n = 370,000). P78536;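 active = inhibition above the mean of compounds lying between control limits plus 3 SD, set per campaign, cut at about 8.5% in these data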
DSG3 Ab inh = blocks pemphigus antibody binding to human desmoglein-3. P32926. DSG3-coupled beads, scFv-anti-DSG3-GFP binding, flow cytometry; hits give low values. binding (percent of control), % at 10 µM. actives 0.48% (n = 310,000);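 active = binding more than 3 SD below its plate's average and above zero; inconclusive = below that plate limit but binding exactly zero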;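 also: hits lower antibody fragment binding to DSG3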
Target sequence (P32926 whole entry, looked up, the tested form may be a part): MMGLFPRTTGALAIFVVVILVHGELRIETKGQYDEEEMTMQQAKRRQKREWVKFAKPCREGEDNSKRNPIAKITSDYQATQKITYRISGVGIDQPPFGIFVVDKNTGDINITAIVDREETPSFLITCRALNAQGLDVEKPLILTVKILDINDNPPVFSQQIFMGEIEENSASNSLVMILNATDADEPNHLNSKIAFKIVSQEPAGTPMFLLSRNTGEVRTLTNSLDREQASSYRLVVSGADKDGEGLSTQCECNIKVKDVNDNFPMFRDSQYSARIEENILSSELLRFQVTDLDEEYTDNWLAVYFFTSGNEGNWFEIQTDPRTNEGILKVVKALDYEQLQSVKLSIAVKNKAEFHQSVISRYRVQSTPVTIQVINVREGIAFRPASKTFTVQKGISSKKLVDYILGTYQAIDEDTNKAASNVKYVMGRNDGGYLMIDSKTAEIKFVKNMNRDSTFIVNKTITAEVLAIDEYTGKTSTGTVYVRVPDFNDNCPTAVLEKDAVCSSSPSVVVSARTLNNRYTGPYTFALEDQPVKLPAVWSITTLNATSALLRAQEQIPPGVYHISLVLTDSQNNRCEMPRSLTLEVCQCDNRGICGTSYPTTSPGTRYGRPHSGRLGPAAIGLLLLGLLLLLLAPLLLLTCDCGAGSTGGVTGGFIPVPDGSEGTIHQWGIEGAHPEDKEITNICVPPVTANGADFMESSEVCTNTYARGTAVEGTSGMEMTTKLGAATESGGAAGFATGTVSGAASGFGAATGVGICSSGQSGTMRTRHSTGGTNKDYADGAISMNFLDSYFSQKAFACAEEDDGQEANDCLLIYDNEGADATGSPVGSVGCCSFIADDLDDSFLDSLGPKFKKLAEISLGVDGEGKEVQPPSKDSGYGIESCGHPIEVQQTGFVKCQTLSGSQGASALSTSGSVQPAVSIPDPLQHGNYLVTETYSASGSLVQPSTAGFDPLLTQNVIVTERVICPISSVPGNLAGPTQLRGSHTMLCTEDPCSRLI
ADAM10 inh = inhibitors of human ADAM10. actives 0.62% (n = 370,000). recombinant ADAM10, EDANS/DABCYL FRET peptide cleavage, 3 h. O14672. inhibition, % at 7 µM. AID 720582;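 active = inhibition above a per-campaign cutoff equal to the mean of compounds falling between control-based bounds plus 3 SD, cut at about 20% in these data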
proKLK7 act = activators of human kallikrein-7 zymogen; actives 0.9% (n = 370,000); P49862; activation, % at 7 µM; AID 652039; purified proKLK7, EDANS-DABCYL substrate fluorescence; 100% is mature enzyme control, 0% vehicle;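 active = activation above the mean of all tested compounds plus 3 SD, computed per campaign excluding outliers beyond control limits, cut at about 13% in these data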
rCAG binder = binds r(CAG) RNA repeats | r(CAG) RNA repeat, TO-PRO-1 dye displacement fluorescence | inhibition, % at 3 µM | actives 1.3% (n = 370,000) | AID 651821;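 active = inhibition above the plate cutoff, the mean of all test compounds on that plate plus 3 SD, cut at about 35% in these data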;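 also: higher means more dye released from RNA so lower well fluorescence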
MPTP inh = permeability transition pore inhibition | isolated mouse mitochondria, Ca2+ swelling absorbance, 30 min | inhibition, % at 10 µM | actives 1.4% (n = 360,000);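 active = inhibition of 50% or more, scaled per plate between neutral and stimulator controls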
proKLK7 act conf = confirmation of human kallikrein-7 zymogen activators; shares compounds with proKLK7 act; actives 68% (n = 3,200); activation, % at 7 µM; purified proKLK7, EDANS-DABCYL substrate fluorescence; scaled: vehicle 0, mature enzyme 100;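 active = activation, as change over the incubation, above the mean of all tested compounds plus 3 SD, cut at about 13% in these data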
EDANS interfere = optically interferes with EDANS-DABCYL signal, flagging KLK7 hits; shares compounds with proKLK7 act; EDANS-DABCYL substrate fluorescence interference, no enzyme, 4 h; solvent 0%, active enzyme control 100%; activation, % at 7 µM; actives 80% (n = 3,200);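 active = activation above the all-compound mean plus 3 SD, ignoring values outside control-based bounds, cut at about 4.8% in these data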;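 also: value is the 4 h activation minus the activation read at time zero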
EDANS interf = optically interferes with EDANS-DABCYL fluorescence, kallikrein-7 activator counter-screen | shares compounds with proKLK7 act | EDANS-DABCYL peptide fluorescence interference, no enzyme | EC50, µM | actives 20% (n = 250) | AID 720493;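 active = compounds that raise the fluorescence signal in this interference counterscreen, with EC50 at or below 10 µM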;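 also: intact quenched peptide substrate alone read at 355 nm excitation and 520 nm emission; signal is fluorescence gain from T0 to T4 after four hours at room temperature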
Hits are given with their value; - = inactive; ? = inconclusive; . = no result shown. Shown are actives, neighbours in structure and some others; about 4.7% of the full set was active somewhere.

SMILES	ADAM17 inh	DSG3 Ab inh	ADAM10 inh	proKLK7 act	rCAG binder	MPTP inh	proKLK7 act conf	EDANS interfere	others
CCCNC(=O)C1(C)CCCN(C(=O)/C=C/c2ccccc2)C1 (stereo not given)	-	.	-	-	-	-	.	.
CCC(=O)N1CCCC(C)(C(=O)Nc2ccc(OC(F)F)cc2)C1 (stereo not given)	-	.	-	-	-	-	.	.
COC(=O)c1ccc(C(=O)OC)c(NC(=O)/C=C/C(=O)O)c1	-	-	-	16	-	-	-	-
CCN(CC(=O)Nc1ccccc1OC)C(=O)CN1C(=O)NC(C)(c2ccc3ccccc3c2)C1=O (stereo not given)	-	-	-	-	-	-	.	.
O=C(/C=C\c1ccco1)NC(=S)Nc1ccccc1O	-	-	-	-	-	-	.	.
CCN1C(=O)c2cccc3c(S(=O)(=O)Nc4ccccc4OC)ccc1c23	-	-	-	-	-	-	.	.
CC(C)OC(=O)CC(=O)CSc1nc2c(cc1C#N)CCC2	-	-	-	22	-	-	90	92
COc1ccc(-c2coc3cc(OC(C)=O)ccc3c2=S)cc1	-	-	-	50.6	-	-	93.4	77.1
Cc1ccccc1NC(=O)COC(=O)CCC(=O)c1cccs1	-	-	-	-	-	-	.	.
O=C(NNC(=O)c1cc(-c2ccco2)nc2ccccc12)c1ccccc1	-	-	-	140.8	-	-	50.6	69.9
COCCN(CCOC)S(=O)(=O)c1ccc(C(=O)Nc2sc3c(c2C(N)=O)CCCCC3)cc1	-	-	-	19	-	-	-	21
Cc1nc(/C=C\C(=O)O)c2cc(C)oc2n1	-	-	-	13	-	-	20	22
CCN(CC)CCNC(=O)c1cc(-c2ccco2)nc2ccccc12	-	-	-	60.5	-	-	57.2	73.4
CCOC(=O)C1=C(CSc2nc(-c3ccncc3)ccc2C#N)OC(N)=C(C#N)C1c1cccnc1 (stereo not given)	-	-	-	51.3	-	-	66.4	71.7
CCOCCCNC(=S)Nc1ccc2nc(N3CCCC3)cc(C)c2c1	-	-	-	17.2	-	-	-	12.2
O=C(Nc1cccnc1)c1coc(=O)c2ccccc12	-	-	-	460.5	-	-	354.9	343.0
COC(=O)C12C=C3CC(c4ccc(C(F)(F)F)cc4)=C3C(=O)N1Cc1[nH]c3ccccc3c1C2 (stereo not given)	-	.	-	-	-	.	.	.
Cc1cc(NCCO)c2cc(O)ccc2n1	-	-	-	80.6	-	-	63.7	68.6
O=C(CCC(=O)c1ccccc1)Nc1ccccc1OC(F)F	-	-	-	-	-	-	.	.
CCOC(=O)c1c(-c2ccc(C)cc2)csc1NC(=O)C1CC=CCC1C(=O)O (stereo not given)	-	-	-	-	-	-	.	.
COc1cc2c(cc1OC)CN(CCC(C)c1ccc(Cl)cc1)CC2 (stereo not given)	-	-	-	21	-	-	148	145
Cc1cc(NCCO)c2ccccc2n1	-	?	-	-	-	-	.	.
O=C(OCC#CCSc1nnc(-c2cccc3ncccc23)o1)c1ccc(F)cc1	-	.	-	.	.	.	.	.
CCCC1NC(C(=O)O)Cc2c1[nH]c1ccccc21 (stereo not given)	-	-	-	13.1	-	-	-	7.6
Cc1c(C)c2c(OCC(=O)NCC(C)C)cc3c(c2oc1=O)CCC(C)(C)O3	-	-	-	-	-	-	.	.
SMILES	ADAM17 inh	DSG3 Ab inh	ADAM10 inh	proKLK7 act	rCAG binder	MPTP inh	proKLK7 act conf	EDANS interfere	others
CC1CCCC(C)N1C(=O)COC(=O)c1cccs1 (stereo not given)	-	.	-	-	-	-	.	.
Cc1cc(-n2c(C)cc(C(=O)COc3ccc4ccc(=O)oc4c3)c2C)no1	-	-	-	58.5	-	-	44.0	53.7
Cc1ccccc1NC(=O)Cc1nc(COC(=O)Cc2cccc(C(F)(F)F)c2)cs1	-	-	-	-	-	-	.	.
CC(C)CSc1ncccc1-c1nc2ccccc2[nH]1	-	.	-	-	-	.	.	.
CC(C)CC(=O)NC(c1ccccc1)c1c(O)ccc2ccccc12 (stereo not given)	-	-	-	-	-	-	.	.
O=C(Nc1cccc([N+](=O)[O-])c1)NC1CCCCN(Cc2cccc(Cl)c2)C1=O (stereo not given)	-	.	-	-	-	.	.	.
COc1ccc(N=c2oc3cc(O)ccc3cc2C(=O)NCC2CCCO2)cc1 (stereo not given)	-	-	-	16	-	-	-	11
CN(C(=O)C(C)(C)C)[C@H]1C[C@H]2c3[nH]c4ccccc4c3CCN2C(=O)[C@H]1CO	-	-	-	27	-	-	-	9.6
Cc1cc(C)c2c(N)c(C(=O)Nc3ccccc3Br)sc2n1	-	-	-	178.6	-	-	123.6	56.5
CN(C)CCCn1c(N)c(C#N)c2nc3ccccc3nc21	-	-	-	121	-	-	63	72
COc1ccc(C2CCCCCN2C(=O)C2CCN(S(=O)(=O)c3ccc(C)cc3)CC2)cc1 (stereo not given)	-	-	-	-	-	-	.	.
CCN=C1NC(c2ccccc2)C(C(=O)OC)=C(C)N1Cc1ccc(C(F)(F)F)cc1 (stereo not given)	-	.	-	-	-	.	.	.
CCN(C(=O)COC(=O)c1[nH]c(=O)[nH]c(=O)c1N)c1ccccc1	-	-	-	12.9	-	-	24.2	28.0
FC(F)Sc1ccc(NC(=S)NC2CCC(NC(=S)Nc3ccc(SC(F)F)cc3)CC2)cc1 (stereo not given)	-	.	-	-	-	-	.	.
COc1ccc([C@H]2CC(=O)C=C(c3ccc(F)cc3OCc3ccccc3)C2)cc1	-	-	-	-	-	-	.	.
COc1cc(OC)c(NC(=O)NNC(=O)C(=O)NC2CC2)cc1Cl	-	.	-	-	-	.	.	.
